Source: PubChem BioAssay (NCI)
About 83,000 compounds went through this panel and 20% of them were active in at least one assay; those are over-represented in the sample as a whole.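 Single-dose data. Exposure time 48 hours. Values below 10 considered active.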 Active and inactive are the calls of the source.

How the values were obtained:
Test in all cases: NCI-60 one-dose screen, 48 h (100 = growth as untreated, 0 = no growth, -100 = all killed)
Conditions in all cases: 10 µM unless noted
T-47D breast = system: T-47D breast
BT-549 breast = system: BT-549 breast
MDA-MB-435 melanoma = system: MDA-MB-435 melanoma
SW-620 colon = system: SW-620 colon
MCF7 breast = system: MCF7 breast
HCT-116 colon = system: HCT-116 colon
HCC-2998 colon = system: HCC-2998 colon
KM12 colon = system: KM12 colon

Measured: growth

CCCCNC(=O)Oc1ccc(/C(=C(/CC)Cc2ccccc2)c2ccc(OCCCN(C)C)cc2)cc1
inactive: T-47D breast 60.7% | BT-549 breast 95.4% | MDA-MB-435 melanoma 83.3% | SW-620 colon 77.3% | MCF7 breast 27.9% | HCT-116 colon 67.9% | HCC-2998 colon 88.3% | KM12 colon 78.3%

Nc1nc(-c2cc3c(cc2Cl)NC(=O)/C3=C/c2ccc(Cl)cc2)cs1
inactive: T-47D breast 18.1% | BT-549 breast 26.3% | SW-620 colon 30% | MCF7 breast 16.8% | HCT-116 colon 24.2% | HCC-2998 colon 73.3% | KM12 colon 36%
active: MDA-MB-435 melanoma 1.64%

O=C1COc2ccccc2C(=O)N1CCCCNc1ccccc1
inactive: T-47D breast 73.3% | BT-549 breast 46% | MDA-MB-435 melanoma 98.1% | SW-620 colon 92.3% | MCF7 breast 82.8% | HCT-116 colon 77.4% | HCC-2998 colon 94.5% | KM12 colon 79.9%

COc1ccc(/C=C/C(=O)c2ccc(-n3cc(CN4CCN(c5cc6c(cc5F)c(=O)c(C(=O)O)cn6C5CC5)CC4)nn3)cc2)cc1OC
inactive: T-47D breast 28.1% | BT-549 breast 51% | MCF7 breast 16.1%
active: MDA-MB-435 melanoma 5.4% | SW-620 colon 9.41% | HCT-116 colon -39.5% | HCC-2998 colon -39.7% | KM12 colon 8.81%

C=C1c2c(Cl)ccc(O)c2C(O)=C2C(=O)[C@]3(O)C(O)=C(C(N)=O)C(=O)[C@@H](N(C)C)[C@@H]3[C@@H](O)[C@H]12
inactive: T-47D breast 21.8% | MDA-MB-435 melanoma 12.7% | SW-620 colon 16.4% | MCF7 breast 29.8%
active: BT-549 breast -19.7% | HCT-116 colon 2.75% | HCC-2998 colon 8.18% | KM12 colon 1.27%

NS(=O)(=O)c1ccc(-n2nc(-c3ccc(Cl)cc3)ccc2=O)cc1
inactive: T-47D breast 95.2% | BT-549 breast 92.9% | MDA-MB-435 melanoma 43.5% | SW-620 colon 93.1% | MCF7 breast 86.2% | HCT-116 colon 99.6% | HCC-2998 colon 102% | KM12 colon 69.7%

CC(C)C(=O)Nc1nc2c(s1)CCCc1ccn(S(=O)(=O)c3ccccc3)c1-2
inactive: T-47D breast 91.9% | BT-549 breast 89.8% | MDA-MB-435 melanoma 106% | SW-620 colon 105% | MCF7 breast 86.3% | HCT-116 colon 78.9% | HCC-2998 colon 106% | KM12 colon 97.1%

Nc1ncnc2c1c(-c1ccc(Oc3ccccc3)cc1)nn2C[C@H]1SSC[C@H]1O
inactive: BT-549 breast 38.9% | SW-620 colon 69.2% | HCC-2998 colon 11.2%
active: T-47D breast -20.6% | MDA-MB-435 melanoma -74.6% | MCF7 breast -53.9% | HCT-116 colon -69.3% | KM12 colon 9.93%

O=C(Nc1ccc(-n2ccc3c(NC(=O)c4ccccc4)nccc32)cc1)Nc1cccc(C(F)(F)F)c1
inactive: T-47D breast 57.6% | BT-549 breast 74% | MDA-MB-435 melanoma 61.4% | SW-620 colon 63.4% | MCF7 breast 47.7% | HCC-2998 colon 67.8% | KM12 colon 11.2%
active: HCT-116 colon 4.34%

C=C1C(=O)O[C@H]2[C@H]1CC/C(COC(=O)c1ccccc1)=C\CC[C@@]1(C)O[C@@H]21
active: T-47D breast -18.7% | BT-549 breast -13.7% | MDA-MB-435 melanoma -3.73% | SW-620 colon -55.4% | MCF7 breast -30.7% | HCT-116 colon -86.6%
inactive: HCC-2998 colon 83.9% | KM12 colon 65.6%

CN(C)CC/C=C1\c2ccccc2Sc2ccc(Cl)cc21
inactive: T-47D breast 70.7% | BT-549 breast 86.5% | MDA-MB-435 melanoma 36.2% | SW-620 colon 81.5% | MCF7 breast 62.3% | HCT-116 colon 36.5% | HCC-2998 colon 27.4% | KM12 colon 69.3%

Cc1nc(N)nc(SCc2ccccc2)c1Br
inactive: T-47D breast 65.2% | BT-549 breast 76.4% | MDA-MB-435 melanoma 111% | SW-620 colon 104% | MCF7 breast 79.8% | HCT-116 colon 89% | HCC-2998 colon 117% | KM12 colon 98.6%

CC(=O)CC/C=C(\C)[C@H](O)[C@H](C)C(=O)O[C@H]1C[C@H](C)C=C2C=C[C@@]3(C)O[C@@H](O)CC(=O)[C@]3(C)[C@H]21
active: T-47D breast -26.6% | BT-549 breast -57% | MDA-MB-435 melanoma -88.3% | SW-620 colon 1.02% | MCF7 breast -4.71% | HCT-116 colon -20.3% | HCC-2998 colon -81.9% | KM12 colon -10%

Nc1ncc(-c2ccc3ncnc(Nc4ccc(F)c(Cl)c4)c3c2)cn1
inactive: T-47D breast 26% | BT-549 breast 22.5% | MDA-MB-435 melanoma 84% | SW-620 colon 66.4% | MCF7 breast 27.1% | HCT-116 colon 21% | HCC-2998 colon 83.9% | KM12 colon 66.1%

CCOC(=O)C(C)(CSSCC(C)(NC(=O)c1ccc2ccccc2c1)C(=O)OCC)NC(=O)c1ccc2ccccc2c1 (configuration not stated)
inactive: T-47D breast 86.6% | BT-549 breast 138% | MDA-MB-435 melanoma 96.3% | SW-620 colon 96.5% | MCF7 breast 92.2% | HCT-116 colon 47% | HCC-2998 colon 119% | KM12 colon 107%

CCC1S/C(=N\N=C(/C)c2cccs2)N(c2ccccc2)C1=O (configuration not stated)
inactive: T-47D breast 90.6% | BT-549 breast 112% | MDA-MB-435 melanoma 117% | SW-620 colon 96.1% | MCF7 breast 84.5% | HCT-116 colon 90.2% | HCC-2998 colon 121% | KM12 colon 115%

COc1cc2ncnc(Oc3ccc(NC(=O)Nc4ccc(C5(C#N)CCCC5)cc4)c4ccccc34)c2cc1OC
inactive: T-47D breast 64.3% | BT-549 breast 86.5% | MDA-MB-435 melanoma 43.4% | SW-620 colon 53.9% | MCF7 breast 55.2% | HCT-116 colon 30.8% | HCC-2998 colon 107% | KM12 colon 43.7%

Nc1nc(-c2cc3c(cc2Cl)NC(=O)/C3=C/c2ccccc2)cs1
active: T-47D breast 7.52% | MCF7 breast 7.09%
inactive: BT-549 breast 55.7% | MDA-MB-435 melanoma 24.4% | SW-620 colon 40.4% | HCT-116 colon 14.5% | HCC-2998 colon 58% | KM12 colon 45.5%

S=C=NP1(N=C=S)=NP(N=C=S)(N=C=S)=NP(N=C=S)(N=C=S)=NP(N=C=S)(N=C=S)=N1 (configuration not stated)
inactive: T-47D breast 82.3% | BT-549 breast 80.4% | MDA-MB-435 melanoma 104% | SW-620 colon 108% | MCF7 breast 91% | HCT-116 colon 98.8% | HCC-2998 colon 102% | KM12 colon 102%

COc1cc(-c2nc3ccccc3s2)ccc1OCc1nc2n(n1)S(=O)(=O)c1ccccc1N2C
inactive: T-47D breast 85.3% | BT-549 breast 80.2% | MDA-MB-435 melanoma 90% | SW-620 colon 92.4% | MCF7 breast 90.5% | HCT-116 colon 66.1% | HCC-2998 colon 109% | KM12 colon 84.2%

CCOc1ccc(Cc2nccc3cc(OCC)c(OCC)cc23)cc1OCC
inactive: T-47D breast 39.1% | BT-549 breast 49.1% | MDA-MB-435 melanoma 60.2% | SW-620 colon 39.1% | MCF7 breast 72.7% | HCT-116 colon 26.5% | HCC-2998 colon 52.2% | KM12 colon 49.3%

NC(=O)C1=C[C@H]2[C@H]3C=C[C@@]2(O)C(=O)O[C@@H]3O1
inactive: T-47D breast 38.2% | BT-549 breast 64.2% | MDA-MB-435 melanoma 36.9% | SW-620 colon 40.3% | MCF7 breast 21.6% | HCT-116 colon 18.4% | HCC-2998 colon 91.6% | KM12 colon 84.9%

CCn1cc(C(=O)O)c(=O)c2cc(F)c(N3CCN(CC(=O)Nc4ccc(C(C)=O)cc4)CC3)cc21
inactive: T-47D breast 92% | BT-549 breast 109% | MDA-MB-435 melanoma 102% | SW-620 colon 103% | MCF7 breast 99.1% | HCT-116 colon 104% | HCC-2998 colon 96.2% | KM12 colon 97.4%

COc1ccc(Cn2cc(COc3ccc4c5ccnc(C)c5n(CCCc5ccccc5)c4c3)nn2)cc1
inactive: T-47D breast 61.8% | BT-549 breast 67.5% | MDA-MB-435 melanoma 63.2% | SW-620 colon 65.5% | MCF7 breast 47.7% | HCT-116 colon 51.5% | HCC-2998 colon 83% | KM12 colon 59.7%

O=C(Nc1ccc(-n2ccc3c(NC(=O)c4ccccc4)nccc32)cc1)c1ccc(Cl)c(C(F)(F)F)c1
inactive: T-47D breast 62.3% | BT-549 breast 37.6% | MDA-MB-435 melanoma 11.6% | HCC-2998 colon 19.7%
active: SW-620 colon -45.8% | MCF7 breast -62.6% | HCT-116 colon -92.4% | KM12 colon -3.15%

COc1ccc(NC(=O)COCCOCCNC[C@@H]2C(=O)O[C@H]3[C@H]2CC/C(COC(=O)OC/C2=C/CC[C@@]4(C)O[C@H]4[C@H]4OC(=O)[C@@H](CN(C)C)[C@@H]4CC2)=C\CC[C@@]2(C)O[C@@H]32)c(O)c1C(N)=O
active: SW-620 colon -6.42% | HCT-116 colon -38.6%
inactive: T-47D breast 15.8% | BT-549 breast 56.8% | MDA-MB-435 melanoma 49.6% | MCF7 breast 19.4% | HCC-2998 colon 106% | KM12 colon 79.3%

CN1C(=O)C2(NN=C(c3cccc4ccccc34)S2)c2ccccc21 (configuration not stated)
active: T-47D breast 5.27%
inactive: BT-549 breast 30.1% | MDA-MB-435 melanoma 57.8% | SW-620 colon 35.5% | MCF7 breast 24% | HCT-116 colon 14.8% | HCC-2998 colon 51.7% | KM12 colon 30.8%

CN1CCN(CC(=O)N(C)c2ccc(N=C(c3ccccc3)c3c(O)[nH]c4ccc(C#N)cc34)cc2)CC1
inactive: T-47D breast 69.4% | BT-549 breast 15.1% | MDA-MB-435 melanoma 23.9% | SW-620 colon 16.5% | MCF7 breast 12.7% | HCC-2998 colon 39.8%
active: HCT-116 colon 9.41% | KM12 colon 9.43%

COc1ccc(-c2ccc(NC(=O)Nc3cccc(C(F)(F)F)c3)c(C)n2)cc1
inactive: T-47D breast 26.5% | BT-549 breast 66.4% | MDA-MB-435 melanoma 69.6% | SW-620 colon 81% | MCF7 breast 41.5% | HCT-116 colon 26.9% | HCC-2998 colon 81.1% | KM12 colon 45.6%
